# Assay results published in PubChem BioAssay (NCATS).
# Results filed as inconclusive are left out. The source made the active and inactive calls. Calls come from the whole dose curve; as a rule, active = well fitted cell-killing curve with a large enough effect; inconclusive = small, poorly fitted or top-dose-only effect, or effect the other way; inactive = no such curve, though single readings can be large or run the other way.
# How the values were obtained:
# [1] = Quantitative High-Throughput drug screen in 47 multiple myeloma cell lines against the NCATS MIPE library collection: Delta47_JCRB cell viability assay (AID 1918925; note: nearly all actives have a fitted effect of over 45% in size)
# Method in brief: (§1)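 Steps: seed 500 cells per well; pin-transfer MIPE 4.0 library; incubate 48 h at 37C, 5% CO2, humidified; add CellTiter-Glo, 5 min room temperature; read luminescence.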
# [2] = Quantitative High-Throughput drug screen in 47 multiple myeloma cell lines against the NCATS MIPE library collection: AMO1_DSMZ cell viability assay (AID 1918927; note: nearly all actives have a fitted effect of over 30% in size)
# Method in brief: as §1
# [3] = Quantitative High-Throughput drug screen in 47 multiple myeloma cell lines against the NCATS MIPE library collection: ARP1_JJKsccF8 cell viability assay (AID 1918928; note: nearly all actives have a fitted effect of over 40% in size)
# Method in brief: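 Here, 48 h treatment with MIPE 4.0 agents at 37 °C preceded an ATP luminescence read. Plating density was 500 cells per well.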
# [4] = Quantitative High-Throughput drug screen in 47 multiple myeloma cell lines against the NCATS MIPE library collection: ARD_JJKsccE7 cell viability assay (AID 1918929)
# Method in brief: as §1
# [5] = Quantitative High-Throughput drug screen in 47 multiple myeloma cell lines against the NCATS MIPE library collection: Karpas620_DSMZ cell viability assay (AID 1918959); note: nearly all actives have a fitted effect of over 30% in size
# Method in brief: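 Myeloma cell lines, 500 cells per well, exposed to MIPE 4.0 library compounds for 48 h at 37C, 5% CO2. Viability from ATP by CellTiter-Glo luminescence; normalised to DMSO (100%) and media-only (0%) wells.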
# [6] = Quantitative High-Throughput drug screen in 47 multiple myeloma cell lines against the NCATS MIPE library collection: EJM_DSMZ cell viability assay (AID 1918926; note: nearly all actives have a fitted effect of over 30% in size)
# Method in brief: as §1
# Potency is the fitted concentration of half-maximal effect.
Compound,Potency [1],Potency [2],Potency [3],Potency [4],Potency [5],Potency [6]
COc1cc2ncn(-c3cc(OCc4ccccc4S(C)(=O)=O)c(C#N)s3)c2cc1OC,inactive,inactive,inactive,inactive,inactive,–
CN1CCC[C@H]1CCO[C@](C)(c1ccccc1)c1ccc(Cl)cc1,13.2 µM (active),–,inactive,inactive,–,–
N#CC(=C1Nc2ccccc2S1)c1ccnc(OCc2ccc(CN3CCOCC3)cc2)n1,7.43 µM (active),0.0332 µM (active),23.5 µM (active),0.105 µM (active),0.0264 µM (active),–
CO[C@@H]1C(N(C)C(=O)c2ccccc2)C[C@H]2O[C@]1(C)n1c3ccccc3c3c4c(c5c6ccccc6n2c5c31)C(=O)NC4=O (stereo partly drawn),1.87 µM (active),–,–,1.87 µM (active),inactive,–
O=C(NC[C@H](O)CO)c1ccncc1Nc1ccc(I)cc1F,11.8 µM (active),5.26 µM (active),2.96 µM (active),–,0.0296 µM (active),–
COc1ccc2c(c1)c(C1=C(c3c[nH]c4ccccc34)C(=O)NC1=O)cn2CCCN(C)C,7.43 µM (active),14.8 µM (active),–,23.5 µM (active),–,–
CC(C)(CO)[C@@H](O)C(=O)NCCC(=O)O,–,inactive,1.66 µM (active),inactive,inactive,inactive
CO[C@H]1/C=C\O[C@@]2(C)Oc3c(C)c(O)c4c(O)c(c5c(nc6cc(C)ccn65)c4c3C2=O)NC(=O)C(C)=CC=C[C@H](C)[C@H](O)[C@@H](C)[C@@H](O)[C@@H](C)[C@H](OC(C)=O)[C@H]1C,11.8 µM (active),16.6 µM (active),–,18.7 µM (active),18.7 µM (active),–
Nc1ncnc2c1ncn2[C@@H]1O[C@H](CO)[C@@H](O)[C@@H]1O,–,1.87 µM (active),23.5 µM (active),2.64 µM (active),5.26 µM (active),inactive
CCC(=O)OCC(=O)[C@@]1(OC(=O)CC)[C@@H](C)C[C@@H]2[C@H]3CCC4=CC(=O)C=C[C@]4(C)[C@@]3(F)[C@@H](O)C[C@@]21C,inactive,9.35 µM (active),–,2.09 µM (active),2.35 µM (active),–
CC(C)C[C@@H](C(=O)N[C@H](C(=O)OC1CCCC1)c1ccccc1)[C@H](O)C(=O)NO,20.9 µM (active),inactive,14.8 µM (active),4.69 µM (active),5.26 µM (active),–
O=C(c1ccc(F)c(F)c1Nc1ccc(I)cc1F)N1CC(O)([C@H]2CCCCN2)C1,20.9 µM (active),3.32 µM (active),–,10.5 µM (active),0.105 µM (active),–
COc1ccc(-c2cc(=O)c3c(O)cc(O[C@@H]4O[C@H](CO[C@@H]5O[C@@H](C)[C@H](O)[C@@H](O)[C@@H]5O)[C@@H](O)[C@H](O)[C@@H]4O)cc3o2)cc1O,14.8 µM (active),inactive,inactive,inactive,–,–
O=S(=O)(NCCNCC=Cc1ccc(Br)cc1)c1cccc2cnccc12,14.8 µM (active),16.6 µM (active),16.6 µM (active),10.5 µM (active),20.9 µM (active),–
CN(C)c1ccccc1CN1CCCN(Cc2ccccc2N(C)C)C1c1ccncc1,20.9 µM (active),16.6 µM (active),–,18.7 µM (active),–,–
C=C[C@@H]1CN2CCC1C[C@@H]2C(O)c1ccnc2ccc(OC)cc12 (stereo partly drawn),inactive,inactive,1.87 µM (active),–,inactive,–
CN1CCN(c2ncc(-c3cc(Cl)cc(Cl)c3Cl)c(N)n2)CC1,23.5 µM (active),–,inactive,inactive,20.9 µM (active),–
CN[C@@H]1CN(c2ccc3c(=O)c(C(=O)O)cn(-c4nccs4)c3n2)C[C@@H]1OC,5.75 µM (active),0.812 µM (active),1.82 µM (active),inactive,inactive,–
O=C(Nc1cccc(Cl)c1)Nc1ncc(CCNc2ncnc3ccsc23)s1,7.43 µM (active),1.05 µM (active),–,4.69 µM (active),3.32 µM (active),–
COc1cc(N2CCN(C)CC2)ccc1Nc1nc(N)c(C(=O)c2c(Cl)cccc2Cl)s1,–,18.7 µM (active),–,–,–,23.5 µM (active)
COc1c(C)cnc(Cn2cnc3c(Cl)nc(N)nc32)c1C,0.264 µM (active),0.0833 µM (active),0.118 µM (active),0.0418 µM (active),0.209 µM (active),–
CN(C(Cc1ccc(OS(=O)(=O)c2cccc3cnccc23)cc1)C(=O)N1CCN(c2ccccc2)CC1)S(=O)(=O)c1cccc2cnccc12 (stereo not drawn),5.26 µM (active),8.33 µM (active),–,5.9 µM (active),5.9 µM (active),–
Clc1ccc(COC(Cn2ccnc2)c2ccc(Cl)cc2Cl)c(Cl)c1 (stereo not drawn),–,23.5 µM (active),18.7 µM (active),23.5 µM (active),20.9 µM (active),20.9 µM (active)
Cc1cc(CS(=O)(=O)c2ccccc2)cc(OCc2ccc(CN3CCC[C@H]3CO)cc2)c1,14.8 µM (active),14.8 µM (active),–,–,14.8 µM (active),–
